High-throughput results from PubChem BioAssay.
This is a sample that favours compounds with a hit; in the whole collection about 12% have one here.
HP1b chromo inh: inhibitors of HP1-beta chromodomain binding to methylated histone tails; P83916; AlphaScreen HP1-beta / biotin-H3K9me3 peptide binding; Potency, µM (series often up to 114 µM), actives largely listed as inhibitors; 390,000 compounds, 0.56% hits; AID 540317; note: nearly all actives have a fitted effect of over 70% in size
Target sequence (P83916 whole entry, looked up): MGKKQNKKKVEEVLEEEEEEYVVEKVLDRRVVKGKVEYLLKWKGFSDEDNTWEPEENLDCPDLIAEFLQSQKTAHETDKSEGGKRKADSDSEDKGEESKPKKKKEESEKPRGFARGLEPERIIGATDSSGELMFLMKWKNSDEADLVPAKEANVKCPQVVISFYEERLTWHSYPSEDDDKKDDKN
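Compound inhibition of the preformed complex between 50 nM HP1-beta and 50 nM biotinylated H3K9me3 peptide was read by AlphaScreen. Buffer was PBS pH 7.4 with 0.01% Tween-20. Incubations ran 30 min at room temperature, with 10 ug/mL donor/acceptor beads.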
JMJD2A Tudor: JMJD2A Tudor domain (human) inhibition; O75164; AlphaScreen JMJD2A-Tudor / H3K4me3 peptide binding; Potency, µM (doses to about 114 µM), usual class: inhibitors; 390,000 compounds, 4.4% hits; AID 504339; note: nearly all actives have a fitted effect of over 50% in size
G9a inh: G9a (human) methyltransferase inhibition; 350,000 compounds, 8.8% hits; Potency, µM (series often up to 102 µM), usual class: inhibitors; Q96KQ7; G9a H3K9 monomethylation, AlphaScreen, 2 h; note: nearly all actives have a fitted effect of over 75% in size
Target sequence (Q96KQ7 913-1193 limits assumed): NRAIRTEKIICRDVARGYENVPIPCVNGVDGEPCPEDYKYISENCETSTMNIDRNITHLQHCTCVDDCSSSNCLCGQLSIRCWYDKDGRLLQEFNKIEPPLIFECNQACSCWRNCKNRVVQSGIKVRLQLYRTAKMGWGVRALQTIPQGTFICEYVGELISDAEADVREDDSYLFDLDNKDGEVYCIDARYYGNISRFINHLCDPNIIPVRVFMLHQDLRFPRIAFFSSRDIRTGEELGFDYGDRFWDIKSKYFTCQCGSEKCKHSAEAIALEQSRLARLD
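Signal arises when biotinylated H3K9 peptide, once monomethylated, bridges streptavidin donor and antibody-captured acceptor beads. Enzyme at 20 nM was preincubated 15 min with test compounds; peptide 500 nM and SAM 20 uM then reacted for 2 h.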
BAZ2B block: inhibitors of human BAZ2B bromodomain. AlphaScreen BAZ2B-H3K14Ac peptide displacement. Potency, µM (highest dose often 114 µM), actives largely listed as inhibitors. 360,000 compounds, 4.4% hits. AID 504333; note: nearly all actives have a fitted effect of over 60% in size
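BAZ2B (50 nM) with biotin-H3(5-23)K14Ac peptide (50 nM) in PBS pH 7.4, 0.01% Tween-20, preformed 30 min, then compound 30 min at room temperature; top concentration 110uM. AlphaScreen streptavidin donor/nickel chelate acceptor beads (10 ug/mL final), 20 min dark, signal read.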
Sfp inh: Sfp phosphopantetheinyl transferase inhibition; Biochemical Sfp PPTase activity, qHTS; Potency, µM, actives largely listed as inhibitors; Q9F4F7; AID 1490; 310,000 compounds, 3.5% hits;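 note: the enzyme is Sfp with the accession as filed and its product quenches rhodamine fluorescence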
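Fluorescence-quenching assay: 15 nM Sfp-PPTase preincubated 15 min at room temperature with compound, then 5 uM rhodamine-CoA and 12.5 uM BHQ-2-labelled YbbR peptide added. Fluorescence (ex 525/em 598 nm) read at start and after 30 min; difference gives rate.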
Hits are given with their value; n = inactive; u = inconclusive; x = not tested or not shown; ! = a repeat was not active; [ ] = another dose, or the depositor's remark. Calls come from the whole dose curve; as a rule, active = well fitted curve in the direction sought with a large enough effect; inconclusive = small, poorly fitted or top-dose-only effect, or another doubt; inactive = no such curve, though single readings can be large; an effect the other way counts as inactive or inconclusive.

SMILES | HP1b chromo inh | JMJD2A Tudor | G9a inh | BAZ2B block | Sfp inh
O=C(O)c1cccc(Nc2ccncc2[N+](=O)[O-])c1 | n | 20µM | n | n | n
Cc1ccc(-c2nc(C(=O)N3CCN(c4ccccc4)CC3)c3n2CCCCC3)cc1 | n | n | n | n | x
CC(=O)Nc1ccc(N/C=C/C(=O)c2ccco2)cc1 | n | n | u | u | n
Cn1c2ccccc2c2c(C(=O)N3CCN(c4cccc(Cl)c4)CC3)cn(C3CCCCC3)c(=O)c21 | n | n | n | n | x
CCc1ccc(NC(=O)C(C)n2nnc3sc(-c4ccccc4)cc3c2=O)cc1 (stereo not given) | n | n | 3.55µM | n | x
COc1ccc(-c2csc(NC(=S)NC(=O)c3cccs3)n2)cc1OC | n | n | 32µM | u | 32µM
CCN(CCCNC(=O)c1[nH]c(C)c(C(C)=O)c1C)c1cccc(C)c1 | u | 79.4µM | u | 50.1µM | n
Cc1ccccc1-n1c(SCC(=O)c2cc(C)n(C)c2C)nnc1-c1cccnc1 | n | u | u | u | n
CCOc1ccc(OCCCC(=O)N(C)CC(=O)Nc2ccc(N3CCOCC3)cc2)cc1 | n | n | 35µM | n | x
O=S(=O)(c1ccc(Br)cc1)N1CCCc2ccccc21 | n | n | n | n | n
CC(C)Cn1nnnc1S(=O)(=O)CC#N | x | x | x | x | n
O=C(Cn1ccn(-c2ccc(F)cc2)c(=O)c1=O)Nc1ccccc1C(F)(F)F | n | n | n | n | x
C=CCOc1ccc(C=Nc2ccc(C)c(Cl)c2)c(O)c1 | n | n | n | n | n
Nc1ncnc2c1nc(Sc1ccc(Cl)cc1)n2[C@H]1O[C@@H]2COP(=O)(O)O[C@H]2[C@@H]1O | x | x | n[12.7 µM] | x | x
CCSc1ncc(Cl)c(C(=O)Nc2ccc(S(=O)(=O)Nc3ncccn3)cc2)n1 | n | n | n | n | n
Cc1cc(CNC(=O)[C@@H]2C[C@H]2[C@@H](NP(=O)(c2ccccc2)c2ccccc2)c2ccccc2)nn1C | x | x | x | x | n
CCOC(=O)N1CCN(C2=C(NS(=O)(=O)c3ccc(C)cc3)C(=O)c3ccccc3C2=O)CC1 | 20µM | 22µM | 22µM | 8.9µM | 79µM
Cc1c(S(=O)(=O)c2ccccn2)c(N)n(Cc2cccc(Cl)c2)c1C | n | n | 28µM | n | u
Cc1cc(Nc2ccc(N(C)C)cc2)n2ncnc2n1 | n | n | 44.7µM | n | n
O=C1c2ccccc2C(Nc2cccnc2)N1Cc1ccccc1Cl (stereo not given) | n | n | u | n | n
CCN(c1ccccc1)S(=O)(=O)c1ccc(NC(=O)c2cc(=O)c3c(C)cc(C)cc3o2)cc1 | n | n | n | n | x
Cc1coc2c(C)c3oc(=O)c(CCC(=O)NCCc4ccccc4F)c(C)c3cc12 | n | n | n | n | x
CCOC(=O)c1sc(=S)n(-c2ccccc2)c1N | u | n | u | n | u
Cc1[nH][nH]c(=O)c1C(c1ccc(-c2cccc(C(=O)O)c2)o1)c1c(C)[nH][nH]c1=O | u | 56.2µM | 17.8µM | 79.4µM | 15.8µM
Cc1ccc(S(=O)(=O)Nc2ccc3c(c2)n(C)c(=O)n3C)c(C)c1 | n | n | x | n | n
SMILES | HP1b chromo inh | JMJD2A Tudor | G9a inh | BAZ2B block | Sfp inh
O=C(O)/C=C/C(=O)Nc1ccc(NC(=O)c2ccccc2)c(Cl)c1 | n | n | 50µM | n | 56µM
CC(=O)C1=C(O)C(=O)N(c2nccs2)C1c1ccccc1F (stereo not given) | n | n | x | n | n
CCOc1ccccc1N1CC(C(=O)Nc2ccc(S(=O)(=O)N3CCCCC3)cc2)CC1=O (stereo not given) | n | n | n[0.501 µM] | n | x
CSc1ncccc1C(=O)NCC(=O)Nc1ccc(F)c(F)c1 | n | n | 3.16µM | n | n
COc1ccccc1CNC(=O)c1ccc2[nH]c(C)c(C)c2c1 | u | u | u | 50µM | x
CCOC(=O)c1[nH]c(C)c(/C(O)=C2\C(=O)C(=O)N(CCN(C)C)C2c2ccc(C)o2)c1C (stereo not given) | n | u | 40µM | n | n
Cc1ccc(C(=O)/C=C/c2c[nH]c3ccccc23)cc1 | n | n | n[12.7 µM] | u | n
O=C(/C=C/c1ccc(O)cc1)c1ccccc1O | x | x | u | x | n
CC(=NCCCn1ccnc1)C1=C(O)c2ccccc2C1=O | n | n | n | 45µM | n
Cc1cc(C)c(S(=O)(=O)Nc2cccc3nsnc23)c(C)c1 | n | n | 3.2µM | n | n
COCCn1c(SCc2cccnc2)nnc1-c1ccco1 | n | n | u | n | 20µM
CCOC(=O)C1CCC(CN(Cc2c(Cl)cccc2Cl)S(=O)(=O)c2ccc(Cl)cc2)CC1 (stereo not given) | n | n | n | n | x
O=C(Nc1ccccc1)Nc1ccc2nnsc2c1 | n | 79µM | n | n | n
O=C(/C=C/c1ccccc1)n1cnnc1SC/C=C/c1ccccc1 | n | n | 20µM | n | u
CCOC(=O)N1CCc2c(sc(NC(=O)c3ccc(Cl)s3)c2C(N)=O)C1 | x | x | 28µM | n | 50µM
CCN1CCN(c2ccc(NC(=O)c3ccc4c(c3)[nH]c(=O)n4Cc3ccc(F)cc3)cc2)CC1 | n | u | 50µM | u | n
Cc1ccc(N(Cc2cccs2)C(=O)C(C)Oc2ccc(Cl)c(C)c2)cc1 (stereo not given) | n | n | n | n | x
COC(=O)CNC(=O)C1CC(=O)N(CCc2ccc(F)cc2)C1 (stereo not given) | n | n | n | n | n
Cc1ccc(-c2nc(N)sc2-c2ccc(C)cc2)cc1 | n | u | 50.1µM | u | n
COc1cccc(OCC(=O)O)c1 | n | n | n | n | n
COc1ccc(N2CCN(C(=O)CNC(=O)c3ccc4ccccc4c3)CC2)cc1 | n | n | n[2.33 µM] | n | x
CN(C(=O)COC(=O)Cn1c(C(F)(F)F)nc2ccccc21)c1c(N)n(Cc2ccccc2)c(=O)[nH]c1=O | n | n | x | n | n
COc1ccc(NC(=O)C2CC(c3cc(OC)c(OC)c(OC)c3)=NO2)cc1OC (stereo not given) | n | n | u | n | n
S=c1[nH]cc(-c2ccccc2)n1-c1cccc(Cl)c1 | n | 56.2µM | 1.12µM | n | n
